tim23-1 inh: growth inhibitors of tim23-1 mutant yeast. S. cerevisiae tim23-1 growth, BacTiter-Glo luminescence, 24 h. inhibition, % at 20 µM. 330,000 tested, 1.3% active. AID 463212;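 active means growth inhibition of the mutant yeast at or above 50%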;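 further: temperature-sensitive mutant grown at 25 °C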
SKKanGAS inh: SKKanGAS growth inhibition | S. pyogenes SKKanGAS, kanamycin growth, BacTiter-Glo, 6 h | inhibition, % at 7.5 µM | 300,000 tested, 1.3% active;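 active means mean replicate score, as percent of positive control median, at least 50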;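 further: strain carries kanamycin resistance gene driven by streptokinase promoter and grows in 40 µg/ml kanamycin; loss of luminescence reflects streptokinase promoter inhibition or plain growth inhibition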
TIM10 inh: growth inhibitors of TIM10 yeast strain. S. cerevisiae TIM10 strain growth, BacTiter-Glo luminescence, 24 h. inhibition, % at 10 µM. 330,000 tested, 1.4% active. AID 463195;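 active means inhibition of 40% or more at the single tested concentration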;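 further: wild-type TIM10 isogenic control strain grown at permissive 25 °C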
tim10-1 inh: tim10-1 yeast growth inhibition; S. cerevisiae tim10-1 ts strain growth, BacTiter-Glo, 24 h; inhibition, % at 20 µM; 330,000 tested, 2.2% active; AID 463190;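 active means inhibition of at least 40%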;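 further: mutant grown at 25 °C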
PfHsp90 set2: growth inhibition of yeast expressing Plasmodium Hsp90. inhibition, % at 9.4 µM. S. cerevisiae expressing PfHsp90, BacTiter-Glo ATP, 48 h; yeast lacking PDR1 and PDR3 efflux regulators. 310,000 tested, 0.32% active. AID 504621;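 active means every replicate shows inhibition above about 80%, whatever the replicate mean, limit read from the data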
NALP1 yeast inh: NALP1 inhibition; S. cerevisiae NALP1/ASC/caspase-1 growth, X-gal OD620, 72 h; AID 2071; 280,000 tested, 0.61% active; inhibition, % at 10 µM; in the data active means inhibition mostly above about 24%, no sharp cut-off; inactive means mostly below about 32%
tim10-1 confirm: tim10-1 yeast growth inhibition, confirmed; 7,400 tested, 56% active; inhibition, % at 20 µM; AID 463213; S. cerevisiae tim10-1 ts strain growth, BacTiter-Glo, 24 h; shares compounds with tim10-1 inh;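 active means inhibition of yeast growth at or above a set limit in either of two repeat tests at 20 µM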;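 further: tim10-1 mutant grown at permissive 25 °C to find synthetic lethal compounds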
Hits are given with their value; n = inactive; x = not tested or not shown. A selection: hits, their analogues and other compounds. The true share with any hit is near 4.8%.

SMILES	tim23-1 inh	SKKanGAS inh	TIM10 inh	tim10-1 inh	PfHsp90 set2	NALP1 yeast inh	tim10-1 confirm
C/C(=N\NC(=S)NC1CCCCC1)c1ccc(C#N)cc1	n	n	n	n	n	n	x
O=C(NCCO)c1cccc(Nc2nc(-c3ccccc3)c3cc(Cl)ccc3n2)c1	n	n	n	45	n	n	n
COc1ccccc1NC(=O)c1cc(S(=O)(=O)NC2CCCC2)ccc1F	n	n	n	48.2	n	n	n
COc1ccc(-c2nn(-c3ccccc3)cc2/C=C(\CC(=O)O)c2nc3ccccc3s2)cc1OC	n	n	n	71.4	n	n	41.5
CCc1ccc(NC(=O)CSc2ccc(-c3ccco3)nn2)cc1	n	n	n	n	n	n	x
Cc1ccc2cc(C)c3nnc(SCC(=O)c4cccs4)n3c2c1C	n	n	n	40	n	n	n
CCc1ccccc1N(C)S(=O)(=O)c1ccc2[nH]cc(C(=O)O)c(=O)c2c1	n	n	n	n	n	n	x
Cc1ccc(C(=O)COC(=O)C2CC(=O)N(c3nc(-c4ccccc4)cs3)C2)cc1 (stereo not given)	n	n	n	40	n	n	n
CCc1ccc(CNC(=O)c2ccc3nc(C4CCCCC4)oc3c2)nc1	n	n	n	n	x	n	x
O=C(Nc1ccc2snnc2c1)N1CCSCC1	n	n	n	n	x	n	x
O=[N+]([O-])c1c(C(Cl)Cl)nn(-c2ccccc2)c1N1CCOCC1	n	n	n	43.6	n	n	35.1
NC(=S)Nc1cccc2cccnc12	n	n	n	n	n	n	x
FC(F)(F)c1cnc(Sc2nc3nccc(-c4ccc(Cl)cc4)n3n2)c(Cl)c1	n	n	n	41	n	n	n
C/C(CC(=O)Nc1cccc(Cl)c1Cl)=N\NC(=O)c1ccccc1N	n	n	n	40.6	n	n	n
COC(=O)CSc1ccc2c(N)c(C(=O)OC)sc2c1	n	n	n	n	x	n	x
Cn1nnc(NC(=S)NC(=O)c2cccc3c(Br)cccc23)n1	n	n	n	51	n	n	n
O=C(NC(=S)Nc1ccccc1N1CCCC1)c1ccc(F)cc1	n	n	n	41.3	n	n	n
CCOc1ccc(N(CC(=O)Nc2nccs2)S(=O)(=O)c2c(C)noc2C)cc1	n	n	n	n	n	n	x
O=C(Nc1cccc(C(F)(F)F)c1)C1CCCN(c2ncccn2)C1 (stereo not given)	n	n	n	42.4	x	n	36.3
O=C(Nc1cccc(C(F)(F)F)c1)N1CCC(c2nc(-c3ccc(F)cc3)no2)CC1	n	n	n	42	x	n	39
Cc1ccc2c(c1)/C(=N/OS(=O)(=O)c1ccccc1)CCS2	n	n	n	n	x	x	x
CC(C)Nc1nc(-c2ccccc2)nc(-n2ccnc2)n1	n	n	n	41	x	n	n
COc1cc(OC)cc(C(=O)Nc2nc(-c3ccccc3)c(-c3ccccc3)o2)c1	n	90	n	44	n	n	33
S=C(Nc1nc2c(s1)CCCC2)NC1CC1	n	n	n	41	n	n	n
Cc1nn(Cc2ccc(C(=O)N/N=C/c3ccncc3)o2)c(C)c1Cl	n	n	n	n	n	n	x
SMILES	tim23-1 inh	SKKanGAS inh	TIM10 inh	tim10-1 inh	PfHsp90 set2	NALP1 yeast inh	tim10-1 confirm
COc1ccc2nc(-c3ccccc3)nc(C3CCCCC3)c2c1	n	n	n	n	n	x	x
CN(CCCS(=O)(=O)[O-])c1ccc(/C=C/c2ccc3ccccc3[n+]2C)cc1	n	n	n	43	n	n	n
CCOC(=O)c1cc(-c2ccncc2)nc2c1c(C)nn2-c1ccccn1	n	n	n	45	n	x	34
CCOC(=O)c1c(C2COc3ccccc3O2)csc1N (stereo not given)	n	n	n	45	n	n	n
Cc1cc(C)cc(NC(=O)c2ccc(Cn3nc(C)c(Cl)c3C)o2)c1	n	n	n	41	n	n	30
CCn1c(COc2cccc(C)c2)nnc1SCC(=O)CC(=O)Nc1ccccc1OC	n	x	n	48	n	n	n
Cc1c(C(=O)N2CCc3ccccc3C2)oc2ccc(S(=O)(=O)N3CCCCCC3)cc12	n	n	n	43	n	n	n
O=C1C(NS(=O)(=O)c2ccc(Br)cc2)=C(N2CCCCC2)C(=O)c2ccccc21	n	n	n	50	n	n	n
O=c1c2[nH]c3ccccc3c2ncn1C1CCCCC1	n	n	n	n	x	n	x
O=C(Cn1nc2ccccc2n1)N/N=C/c1cc(Cl)cc([N+](=O)[O-])c1O	x	x	x	x	n	n	x
O=C(CN1CCCCC1)Nc1nnc(-c2ccccc2)s1	n	n	n	n	x	n	x
COc1ccc(NCc2nc3ccccc3n2CCOc2ccc(C)cc2)cc1	n	n	n	50	n	n	n
Cc1cccc(N(CC(=O)NCc2ccco2)C(=O)CNS(=O)(=O)c2ccc(F)cc2)c1	n	n	n	n	n	n	x
CCC/C(=C1/c2ccccc2C(=O)N1c1ccccc1)c1ccc2[nH]ccc2c1	n	x	n	n	n	x	x
COc1ccc(NC(=O)c2cc3c(=O)n4ccccc4nc3n2C)c(OC)c1	n	n	n	n	x	n	x
CCCCn1c(N)c(N(CCOC)C(=O)c2ccc(C)c(S(=O)(=O)N3CCOCC3)c2)c(=O)[nH]c1=O	n	n	n	n	n	x	x
O=C(COc1ccccc1)NCC(c1ccco1)N1CCN(c2ccc(F)cc2)CC1 (stereo not given)	n	n	n	41	x	x	n
CC1CC(C)CN(S(=O)(=O)c2ccc3c(c2)CC(C)N3C(=O)C2CCC2)C1 (stereo not given)	n	n	n	43	n	n	n
COC(=O)CC1C(=O)NCCN1C(=S)Nc1cc(C)cc(C)c1 (stereo not given)	n	n	n	n	n	n	x
Clc1ccc(-c2nnc3sc(-c4ccccn4)nn23)cc1	x	x	x	x	x	n	x
Cc1cccc(/N=C/c2c(O)cc(C)oc2=O)n1	n	n	n	n	n	n	x
O=C(NC1CCCc2ccccc21)c1cccc(S(=O)(=O)N2CCN(c3ccccc3)CC2)c1 (stereo not given)	n	n	n	n	x	n	x
CCCCN1C(=O)C2(NNc3ccccc3O2)c2ccccc21 (stereo not given)	n	n	n	43	n	n	n
NC(=S)Nc1ccc(Cl)c(Cl)c1	n	n	n	n	n	x	x
N/C(=N\OC(=O)CCC1CCCC1)c1ccccc1	n	n	n	52	n	n	44
COc1ccc(Nc2nnc(SCC3CCCO3)s2)cc1 (stereo not given)	n	n	n	46	n	n	n
O=C(O)c1cc2cc(F)ccc2[nH]1	n	n	n	n	n	n	x
COc1cc2c(cc1OC)CN(C(=O)CCNC(=O)c1ccc(Br)cc1)CC2	n	x	n	n	n	x	x
